Hit rate of the full screen: of about 310,000 compounds, about 18,000 (5.8%) were called active. A call without a number means that no potency is given here. Roughly 22% stayed inconclusive and do not appear here. Many of the other results were omitted from the sample, so actives are more common in it than they were. Unmarked numbers belong to inactive results. Calls follow the shape of the dose curve; as a rule, active = well fitted inhibition curve with a large enough effect; inconclusive = small, poorly fitted or top-dose-only effect, or another doubt; inactive = no such curve, though single readings can be large or run the other way.
experiment: Primary qHTS for delayed death inhibitors of the malarial parasite plastid, 48 hour incubation; conditions: P. falciparum luciferase growth in erythrocytes; series mostly up to 28.7 µM
Summary of the method: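 Erythrocytes infected with P. falciparum carrying an integrated firefly luciferase reporter (2% hematocrit, 0.1% parasitemia final) were exposed to compounds in RPMI 1640 with 0.5% Albumax at 37 C, 5% CO2. Growth inhibition was scored as reduced luminescence.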
Potency is read from the fitted curve at half-maximal effect.

Row | SMILES | Potency | activity change, negative = inhibition
1 | O=C(CSc1n[nH]c(-c2cccs2)n1)N1CCCCC1 | inactive | –
2 | CC(=O)Nc1ccc(NC(=O)CC2CCCC2)cc1 | inactive | –
3 | O=C(NCCN1CCN(Cc2ccccc2)CC1)c1cc2c(=O)[nH]c3ccccc3c2s1 | 10.4 µM (active) | –
4 | CSc1ccc(CCNC(=O)CS(=O)(=O)Cc2nc(-c3ccccc3F)oc2C)cc1 | inactive | –
5 | O=C(Oc1ccc2c(c1)CCC2)N1CCOCC1 | inactive | –
6 | COc1ccc(CNCCc2c[nH]c3ccccc23)cc1OC | inactive | –
7 | COc1cccc(/C=N/Nc2ncc(C(F)(F)F)cc2Cl)c1O | 1.04 µM (active) | –
8 | CCC1(C)NC(=O)N(CC(=O)N2CCN(c3cccc(Cl)c3)CC2)C1=O (stereo not drawn) | inactive | –
9 | c1ccc(C(c2ccccc2)N2CCN(Cc3nnnn3C3CCCCC3)CC2)cc1 | 8.28 µM (active) | –
10 | Cc1ccccc1N1CCN(S(=O)(=O)c2ccc3ccccc3c2)CC1 | inactive | –
11 | CN(C(=O)c1cccc(OC2CCN(S(=O)(=O)N(C)C)CC2)c1)C1CCOC1 (stereo not drawn) | inactive | –
12 | CC(C)(C)NC(=O)Cn1cnc([N+](=O)[O-])n1 | inactive | –
13 | O=C(CCNC(=O)c1ccc([N+](=O)[O-])cc1)NC1CCCCC1 | inactive | –
14 | Cc1ccc(S(=O)(=O)NCC(=O)Nc2ccc3c(c2)OCCO3)cc1 | inactive | –
15 | Cc1ccccc1C(=O)Nc1ccccc1NC(=O)c1ccccc1C | – | 1.11% [at 0.00184 µM]
16 | CCc1nc2ccc(C(=O)N3CCN(c4cccc(Cl)c4)CC3)cc2nc1CC | inactive | –
17 | O=C(Cc1ccccc1)Nc1ccc(NC(=O)c2cccnc2)cc1 | inactive | –
18 | CCN(CC(=O)Nc1ccc(S(=O)(=O)N2CCCC2)cc1)CC(=O)Nc1cccc(OC)c1 | inactive | –
19 | COC(=O)C1=C(c2ccc(F)cc2OCc2ccccc2)C[C@@H]2CC[C@H]1N2C(=O)NCc1ccc(Cl)cc1 | 11.7 µM (active) | –
20 | O=C(c1ccncc1)N1CCN(S(=O)(=O)c2cc(C(F)(F)F)cc(C(F)(F)F)c2)CC1 | 11.7 µM (active) | –
21 | CN(Cc1cccs1)C(=O)CN1C(=O)c2ccccc2S1(=O)=O | inactive | –
22 | COc1cccc(NC(=O)CSc2nnc(-c3cccnc3)o2)c1 | inactive | –

Row | SMILES | Potency | activity change, negative = inhibition
23 | O=C(NCc1ccncc1)c1ccc(NS(=O)(=O)c2cccc([N+](=O)[O-])c2)cc1 | inactive | –
24 | COc1cccc(N(CC(=O)NC2CCCC2)C(=O)CCCC(=O)Nc2ccccn2)c1 | inactive | –
25 | O=S(=O)(Nc1ccc2nc(N3CCOCC3)sc2c1)c1ccccc1 | inactive | –
26 | COc1ccc(C(=O)Nc2nc(-c3ccc(OC)cc3)c(-c3ccc([N+](=O)[O-])cc3)s2)cc1 | inactive | –
27 | CC(C)c1ccc(Nc2ncccc2C#N)cc1 | inactive | –
28 | COc1cc(OC)cc(C(=O)NCCCn2ccnc2)c1 | inactive | –
29 | CCc1ccc(N2CC(C(=O)N3CCCCCC3)CC2=O)cc1 (stereo not drawn) | inactive | –
30 | Cc1cc(NC(C)C)n2c(nc3ccccc32)c1C#N | inactive | –
31 | COC(=O)C1(O)CC(C(C)C)=NN1C(=O)c1ccc(Cl)cc1 (stereo not drawn) | inactive | –
32 | COC(=O)C(NC(=O)c1ccc(OC)cc1)(Nc1ncc(S(=O)(=O)c2ccc([N+](=O)[O-])cc2)s1)C(F)(F)F (stereo not drawn) | 8.28 µM (active) | –
33 | COc1ccc(C=C(C#N)C#N)c(CSc2ccccn2)c1 | inactive | –
34 | O=C(Cc1ccc(Cl)c(Cl)c1)Nc1ccc(SC(F)F)cc1 | inactive | –
35 | O=C(c1ccc(Cl)cc1)N1N=C(c2ccccn2)CC1(O)C(F)(F)F (stereo not drawn) | 4.65 µM (active) | –
36 | Cc1cc(C)cc(OCC(=O)NCc2cc(C)nc3ccccc23)c1 | inactive | –
37 | COC(=O)C1=C(c2cccc(OCc3ccccc3)c2)C[C@@H]2CC[C@H]1N2C(=O)NCc1ccc(Br)cc1 | 11.7 µM (active) | –
38 | O=Cc1c(NCCCN2CCCC2=O)c2ccccc2[nH]c1=O | inactive | –
39 | COc1ccccc1/C=C1\SC(=O)N(CCC(=O)N(C)C2CCS(=O)(=O)C2)C1=O (stereo not drawn) | inactive | –
40 | COc1ccc(CCNC(=S)N2CCN(S(=O)(=O)c3ccc(F)cc3)CC2)cc1 | 2.62 µM (active) | –
41 | O=S(=O)(Nc1cccc(-c2ccc(N3CCOCC3)nn2)c1)c1ccc(Cl)c(Cl)c1 | inactive | –
42 | O=C(COC(=O)c1ccccc1)Nc1ccc(Cl)cc1C(=O)c1ccccc1 | inactive | –
43 | O=C(NCCC1=CCCCC1)c1ccc(-n2cncn2)cc1 | inactive | –
44 | CN(CC(=O)NCc1cccnc1)S(=O)(=O)c1cc(Cl)ccc1Cl | inactive | –

Row | SMILES | Potency | activity change, negative = inhibition
45 | O=C(N/N=C/c1ccccn1)c1ccc(S(=O)(=O)N2CCCCCC2)cc1 | inactive | –
46 | COc1ccc(NC(=O)C2=C(C)NC(=O)NC2c2ccccc2[N+](=O)[O-])cc1 (stereo not drawn) | inactive | –
47 | O=C(NNS(=O)(=O)c1ccc(F)cc1)C1CCCCC1 | inactive | –
48 | C=CCOc1ccc(/C=C/C(=O)OC(C)C(=O)Nc2ccc(NC(C)=O)cc2)cc1 (stereo not drawn) | inactive | –
49 | Cc1ccc(C)c(N2CCN(C(=O)CCCCCn3c(=S)[nH]c4ccc(N5CCOCC5)cc4c3=O)CC2)c1 | 7.38 µM (active) | –
50 | Cc1cc(C)c(NC(=O)CN2CCCCCC2)c(C)c1 | inactive | –
51 | O=C(NCc1ccccc1Cl)C1CCCN1S(=O)(=O)c1ccc(F)cc1 (stereo not drawn) | inactive | –
52 | O=C(Nc1cccc(Cl)c1N1CCOCC1)c1cccnc1 | inactive | –
53 | COc1cc(S(=O)(=O)Nc2ncn[nH]2)ccc1Cl | inactive | –
54 | CCC1Oc2ccccc2N(CC(=O)NCCCN2CCN(CC)CC2)C1=O (stereo not drawn) | inactive | –
55 | CC(C)n1c(C(O)c2ccccc2)nc2ccccc21 (stereo not drawn) | inactive | –
56 | COc1ccccc1C(C)NC(=O)Cc1ccsc1 (stereo not drawn) | inactive | –
57 | CCOc1ncccc1C(=O)OCC(=O)NC1CC1 | inactive | –
58 | CCc1ccc(-c2nn(-c3ccccc3C)cc2C(=O)N2CCN(C3CCS(=O)(=O)C3)CC2)cc1 (stereo not drawn) | inactive | –
59 | COc1ccc(CCNC(=O)COC(=O)C2CC2C)cc1 (stereo not drawn) | inactive | –
60 | CN1CCN(C(=S)SCC(=O)Nc2ccc(Cl)cc2C(=O)c2ccccc2)CC1 | inactive | –
61 | Cc1ccc(C)c(N2CCN(C(=O)CCc3nc4ccccc4[nH]3)CC2)c1 | inactive | –
62 | CCCCCCCCn1c2c(c(=N)c3c1CCC3)CCCC2 | 0.262 µM (active) | –
63 | O=C(CCNS(=O)(=O)c1ccccc1)Nc1ccc(Cl)cc1C(=O)c1ccccc1 | 11.7 µM (active) | –
64 | O=S(=O)(c1ccc(F)cc1)N1CCN(C(=S)NCc2ccco2)CC1 | 1.47 µM (active) | –
65 | CCOc1ccc(N(CC(=O)NCC2CCCO2)S(=O)(=O)c2ccc(C)cc2)cc1 (stereo not drawn) | inactive | –
66 | CCC(=O)Nc1cccc(NC(=O)c2cccnc2)c1 | inactive | –

Row | SMILES | Potency | activity change, negative = inhibition
67 | COc1ccc(OCCCCN2CCC(C)CC2)cc1 | – | -11.4% [at 0.00184 µM]
68 | COc1ccc(N2CCN(C(c3cc4ccc(C)cc4[nH]c3=O)c3nnnn3C3CCCC3)CC2)cc1 (stereo not drawn) | 1.85 µM (active) | –
69 | Cc1cc(-c2ccc(S(=O)(=O)N3CCN(c4cccc(C(F)(F)F)c4)CC3)s2)on1 | inactive | –
70 | CCOC(=O)c1c(-c2ccccc2)oc2cc(Br)c(O)c(C=O)c12 | 9.28 µM (active) | –
71 | COCCN1CCN(C(=O)c2cc(COc3ccc(F)cc3Cl)on2)CC1 | inactive | –
72 | CCCOc1cccc(C(=O)NCCCNC(=O)c2cccnc2)c1 | inactive | –
73 | C=C(C)COc1ccc(-c2n[nH]c(C)c2-c2ccccc2)c(O)c1 | 1.85 µM (active) | –
74 | COc1cc(C2NC(=O)NC(c3ccccc3)=C2C(C)=O)c(Br)cc1OCC(N)=O (stereo not drawn) | inactive | –
75 | O=[N+]([O-])C(=c1ccc2c(c1)N1C3=C(CCCC3)CC3CCCCC31N=2)[N+](=O)[O-] (stereo not drawn) | 2.94 µM (active) | –
76 | CCOC(=O)C1(Cc2ccc(O)cc2)NC(c2ccccc2F)C2C(=O)N(C)C(=O)C21 (stereo not drawn) | inactive | –
77 | CC(Nc1nc(N2CCCC2)nc2ccccc12)c1ccccc1 (stereo not drawn) | 3.7 µM (active) | –
78 | Cc1ccc(CC2C(=O)N(c3ccc(F)cc3)C(=O)C2C)cc1 (stereo not drawn) | inactive | –
79 | CCCCn1c(=O)c(C(C)=O)c(O)c2ccccc21 | inactive | –
80 | CC(C)c1nc(SCC(=O)Nc2cccc(C(=O)O)c2)c2c3c(sc2n1)CCCC3 | inactive | –
81 | COc1cccc(CNC(=O)CCCC(=O)Nc2cccc([N+](=O)[O-])c2)c1 | inactive | –
82 | CC(C)c1ccc(NC2CCCN(C(=O)c3ccncc3)C2)cc1 (stereo not drawn) | 5.86 µM (active) | –
83 | COc1cc2c(C(=O)O)c(C)n(C)c2c2ccccc12 | – | 15.4% [at 0.00184 µM]
84 | CCOc1ccc(-n2c(N)c(C(=O)NCC3CCCO3)sc2=S)cc1 (stereo not drawn) | inactive | –
85 | Cc1ccnc(NC(=O)CNC(=O)c2ccccc2)c1 | inactive | –
86 | CCCC1(C(=O)OC)NC(c2ccco2)C2C(=O)N(C)C(=O)C21 (stereo not drawn) | inactive | –
87 | COc1cc(C2C(C(=O)c3ccc(C)o3)=C(O)C(=O)N2CCc2ccccc2)ccc1O (stereo not drawn) | inactive | –
88 | COC(=O)CCNc1ccc2c(c1)OCCO2 | inactive | –
